# Results published in PubChem BioAssay (EPA / NIEHS).
# Active and inactive are the calls of the source. Rule for the calls: active = hit-call score of the fitted dose curve at least 0.9, where 1 is the maximum; inactive = score below 0.9.
# Assays:
# Details in all cases: mRNA level, 48 h; actives raise or lower the signal
# CYP2C9 (gene 1559) = assay: LTEA_HepaRG_CYP2C9: Life Technologies and Expression Analysis (LTEA) Assay for CYP2C9 using HepaRG (AID 2283484)
# Outline: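 CYP2C9 transcript level, quantified by TaqMan qRT-PCR against three housekeeping genes, was fitted bidirectionally relative to 0.5% DMSO. HepaRG cultures were treated 48 h, in duplicate, at eight half-log concentrations topping at 100 uM.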
# CYP2E1 (gene 1571) = assay: LTEA_HepaRG_CYP2E1: Life Technologies and Expression Analysis (LTEA) Assay for CYP2E1 using HepaRG (AID 2283485)
# Outline: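 CYP2E1 transcript measured by Fluidigm qRT-PCR against three housekeeping genes in human HepaRG cells treated 48 h (top 100 uM, half-log steps, 0.5% DMSO vehicle). Gain or loss fitted relative to DMSO baseline.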
# CYP4A11 (gene 1579) = assay: LTEA_HepaRG_CYP4A11: Life Technologies and Expression Analysis (LTEA) Assay for CYP4A11 using HepaRG (AID 2283486)
# Outline: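 Differentiated HepaRG cells, serum-free induction medium, exposed 48 h in duplicate to 8-point half-log series from 100 uM in 0.5% DMSO. CYP4A11 mRNA measured by qRT-PCR, normalized to ACTB, GAPDH, POLR2A; bidirectional fit versus DMSO.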
# [1] = read-out: Cytochrome P450 3A4 (Homo sapiens) (UniProt P08684); assay: LTEA_HepaRG_CYP3A4: Life Technologies and Expression Analysis (LTEA) Assay for CYP3A4 using HepaRG (AID 2283487)
# Outline: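 HepaRG, 48 h exposure, 8-pt CRC from 100 uM (half-log), 0.5% DMSO, duplicates; serum-free induction medium. Readout: CYP3A4 mRNA, qRT-PCR, ACTB/GAPDH/POLR2A normalization. Bidirectional fit vs DMSO.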
# [2] = read-out: DNA damage-inducible transcript 3 (DDIT3), DDIT3 (gene 1649); assay: LTEA_HepaRG_DDIT3: Life Technologies and Expression Analysis (LTEA) Assay for DNA damage-inducible transcript 3 (DDIT3) using HepaRG (AID 2283488)
# Outline: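 DDIT3 transcript was quantified by qRT-PCR with ACTB/GAPDH/POLR2A normalization after 48 h chemical treatment of differentiated HepaRG cells in 0.5% DMSO. Dosing was eight-point, half-log, top 100 uM, duplicate wells. Curves fitted bidirectionally versus DMSO.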
# [3] = read-out: Early growth response protein 1 (EGR1) transcription factor, EGR1 (gene 1958); assay: LTEA_HepaRG_EGR1: Life Technologies and Expression Analysis (LTEA) Assay for Early growth response protein 1 (EGR1) transcription factor using HepaRG (AID 2283490)
# Outline: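 EGR1 transcript levels quantified by qRT-PCR (Fluidigm arrays) against three housekeeping genes after 48 h chemical exposure of HepaRG cells. Eight-point half-log series topping at 100 uM, 0.5% DMSO vehicle, analyzed for gain or loss.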
# [4] = read-out: Ezrin (EZR), EZR (gene 7430); assay: LTEA_HepaRG_EZR: Life Technologies and Expression Analysis (LTEA) Assay for Ezrin (EZR) using HepaRG (AID 2283491)
# Outline: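 Read-out is EZR transcript level by qRT-PCR, normalized to three housekeeping genes and fitted bidirectionally against the DMSO control. Human HepaRG cells received test chemicals for 48 h at eight half-log concentrations up to 100 uM in 0.5% DMSO.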
# [5] = read-out: Cytochrome P450 3A7 (Homo sapiens) (UniProt P24462); assay: LTEA_HepaRG_CYP3A7: Life Technologies and Expression Analysis (LTEA) Assay for CYP3A7 using HepaRG (AID 2283492)
# Outline: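 HepaRG cells plated 48 h, then dosed in serum-free induction medium for 48 h at 8 concentrations (top 100 uM, half-log steps, 0.5% DMSO). CYP3A7 mRNA by qRT-PCR, normalised to ACTB/GAPDH/POLR2A; bidirectional fit versus DMSO.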
# CYP3A5 (gene 1577) = assay: LTEA_HepaRG_CYP3A5: Life Technologies and Expression Analysis (LTEA) Assay for CYP3A5 using HepaRG (AID 2283493)
# Outline: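 mRNA levels were quantified by qRT-PCR on Fluidigm arrays and normalized to three housekeeping genes. Differentiated HepaRG cells received 48 h exposure (top 100 uM, half-log steps, 0.5% DMSO vehicle, duplicate); bidirectional fitting versus DMSO.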
# [6] = read-out: Fatty Acid-Binding Protein 1 (FABP1), FABP1 (gene 2168); assay: LTEA_HepaRG_FABP1: Life Technologies and Expression Analysis (LTEA) Assay for Fatty Acid-Binding Protein 1 (FABP1) using HepaRG (AID 2283494)
# Outline: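 FABP1 expression by TaqMan qRT-PCR, normalised to three housekeeping genes, in HepaRG cells after 48 h chemical treatment. Eight-point half-log series topping at 100 uM in 0.5% DMSO, duplicates; gain or loss fitted relative to vehicle.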
# [7] = read-out: Cytochrome P450 4A22 (Homo sapiens) (UniProt Q5TCH4); assay: LTEA_HepaRG_CYP4A22: Life Technologies and Expression Analysis (LTEA) Assay for Cytochrome P450 4A22 (CYP4A22) using HepaRG (AID 2283495)
# Outline: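 qRT-PCR of CYP4A22 mRNA (Fluidigm TaqMan, normalized to three housekeeping genes) after 48 h chemical exposure of HepaRG cells; 8-point half-log series, top 100 uM, 0.5% DMSO vehicle. Bidirectional curve fitting vs DMSO baseline.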
# [8] = read-out: Cytochrome P450 7A1 (Homo sapiens) (UniProt P22680); assay: LTEA_HepaRG_CYP7A1: Life Technologies and Expression Analysis (LTEA) Assay for Cytochrome P450 7A1 (CYP7A1) using HepaRG (AID 2283496)
# Outline: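 HepaRG, 48 h exposure, 8-pt half-log series from 100 uM, 0.5% DMSO vehicle, duplicates. Readout: TaqMan qRT-PCR mRNA vs three housekeeping genes; bidirectional curve fit against DMSO baseline.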
# [9] = read-out: Glutathione S-Transferase (GSTA2), GSTA2 (gene 2939); assay: LTEA_HepaRG_GSTA2: Life Technologies and Expression Analysis (LTEA) Assay for Glutathione S-Transferase (GSTA2) using HepaRG (AID 2283497)
# Outline: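 GSTA2 transcript levels came from Fluidigm TaqMan qRT-PCR normalized to three housekeeping genes, fitted in both directions against DMSO. HepaRG cultures received chemicals for 48 h in serum-free induction medium (0.5% DMSO), 8 half-log concentrations up to 100 uM, duplicate.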
# [10] = read-out: Glutamate-cysteine ligase catalytic (GCLC), GCLC (gene 2729); assay: LTEA_HepaRG_GCLC: Life Technologies and Expression Analysis (LTEA) Assay for Glutamate-cysteine ligase catalytic (GCLC) using HepaRG (AID 2283498)
# Outline: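 Expression by TaqMan qRT-PCR, normalized to three housekeeping genes (ACTB, GAPDH, POLR2A), with up- or down-regulation fitted against DMSO. HepaRG cells dosed in duplicate for 48 h with 8 half-log concentrations up to 100 uM, vehicle 0.5% DMSO.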
# [11] = read-out: growth arrest and DNA damage 45 (GADD45G), GADD45G (gene 10912); assay: LTEA_HepaRG_GADD45G: Life Technologies and Expression Analysis (LTEA) Assay for growth arrest and DNA damage 45 (GADD45G) using HepaRG (AID 2283499)
# Outline: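 Differentiated human HepaRG cells in serum-free induction medium were exposed for 48 h to 8 half-log concentrations up to 100 uM in 0.5% DMSO, in duplicate. GADD45G mRNA was measured by TaqMan qRT-PCR, normalised to ACTB, GAPDH and POLR2A, and fitted bidirectionally against DMSO.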
# [12] = read-out: Glutamate-cysteine ligase regulatory (GCLM), GCLM (gene 2730); assay: LTEA_HepaRG_GCLM: Life Technologies and Expression Analysis (LTEA) Assay for Glutamate-cysteine ligase regulatory (GCLM) using HepaRG (AID 2283500)
# Outline: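 GCLM expression quantified by qRT-PCR, normalized to three housekeeping genes, after 48 h chemical treatment of HepaRG cells in duplicate at 8 concentrations (top 100 uM, half-log steps, 0.5% DMSO). Changes fitted both directions against vehicle.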
# [13] = read-out: Glutathione S-transferase M3 (GSTM3), GSTM3 (gene 2947); assay: LTEA_HepaRG_GSTM3: Life Technologies and Expression Analysis (LTEA) Assay for Glutathione S-transferase M3 (GSTM3) using HepaRG (AID 2283501)
# Outline: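 Differentiated HepaRG cells in serum-free induction medium were exposed in duplicate for 48 h to 8 half-log concentrations up to 100 uM in 0.5% DMSO. GSTM3 mRNA was measured by TaqMan qRT-PCR, normalized to ACTB/GAPDH/POLR2A, and fitted bidirectionally versus DMSO.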
# [14] = read-out: Heat shock 70 kDa protein 1 (HSPA1A), gene 3303; assay: LTEA_HepaRG_HSPA1A: Life Technologies and Expression Analysis (LTEA) Assay for Heat shock 70 kDa protein 1 (HSPA1A) using HepaRG (AID 2283502)
# Outline: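 HSPA1A expression measured by qRT-PCR with ACTB/GAPDH/POLR2A normalization; curves fitted in both directions relative to DMSO vehicle. Exposure: 48 h in HepaRG cells, duplicate 8-point half-log series from 100 uM, 0.5% DMSO, serum-free induction medium.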
# [15] = read-out: Hypoxia-inducible factor 1-alpha (Homo sapiens) (UniProt Q16665); assay: LTEA_HepaRG_HIF1A: Life Technologies and Expression Analysis (LTEA) Assay for Hypoxia-inducible factor 1 (HIF1A) Trancription factor using HepaRG (AID 2283503)
# Outline: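 HIF1A transcript level read by qRT-PCR (ACTB, GAPDH, POLR2A normalization) after 48 h chemical exposure of HepaRG cultures. Eight half-log concentrations, top 100 uM, 0.5% DMSO vehicle, duplicates; bidirectional curve fit against DMSO baseline.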
# [16] = read-out: Pro-epidermal growth factor (Homo sapiens) (UniProt P01133); assay: LTEA_HepaRG_EGF: Life Technologies and Expression Analysis (LTEA) Assay for Epidermal growth factor (EGF) using HepaRG (AID 2283489)
# Outline: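 Differentiated human HepaRG cells, plated 48 h then switched to serum-free induction medium, were exposed for 48 h to test chemicals (8-point half-log series, top 100 uM, 0.5% DMSO). EGF mRNA was quantified by qRT-PCR, normalized to ACTB, GAPDH, POLR2A.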
# Cytochrome P450 3A7 (Homo sapiens), sequence (P24462 whole entry, looked up): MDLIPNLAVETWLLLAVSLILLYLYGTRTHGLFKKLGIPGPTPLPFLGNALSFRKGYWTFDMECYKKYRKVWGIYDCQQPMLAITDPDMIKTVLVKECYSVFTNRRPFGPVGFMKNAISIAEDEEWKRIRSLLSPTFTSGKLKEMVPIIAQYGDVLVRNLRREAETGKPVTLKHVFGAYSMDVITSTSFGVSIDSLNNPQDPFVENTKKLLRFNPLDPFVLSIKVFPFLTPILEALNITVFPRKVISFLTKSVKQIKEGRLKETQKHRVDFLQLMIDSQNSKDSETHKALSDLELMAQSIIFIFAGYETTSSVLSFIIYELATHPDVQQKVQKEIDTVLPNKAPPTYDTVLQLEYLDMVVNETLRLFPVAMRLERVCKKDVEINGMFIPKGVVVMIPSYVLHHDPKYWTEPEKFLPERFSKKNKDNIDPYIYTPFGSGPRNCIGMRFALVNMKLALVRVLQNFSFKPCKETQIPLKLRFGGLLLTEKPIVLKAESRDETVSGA
# Hypoxia-inducible factor 1-alpha (Homo sapiens), sequence (Q16665 whole entry, looked up): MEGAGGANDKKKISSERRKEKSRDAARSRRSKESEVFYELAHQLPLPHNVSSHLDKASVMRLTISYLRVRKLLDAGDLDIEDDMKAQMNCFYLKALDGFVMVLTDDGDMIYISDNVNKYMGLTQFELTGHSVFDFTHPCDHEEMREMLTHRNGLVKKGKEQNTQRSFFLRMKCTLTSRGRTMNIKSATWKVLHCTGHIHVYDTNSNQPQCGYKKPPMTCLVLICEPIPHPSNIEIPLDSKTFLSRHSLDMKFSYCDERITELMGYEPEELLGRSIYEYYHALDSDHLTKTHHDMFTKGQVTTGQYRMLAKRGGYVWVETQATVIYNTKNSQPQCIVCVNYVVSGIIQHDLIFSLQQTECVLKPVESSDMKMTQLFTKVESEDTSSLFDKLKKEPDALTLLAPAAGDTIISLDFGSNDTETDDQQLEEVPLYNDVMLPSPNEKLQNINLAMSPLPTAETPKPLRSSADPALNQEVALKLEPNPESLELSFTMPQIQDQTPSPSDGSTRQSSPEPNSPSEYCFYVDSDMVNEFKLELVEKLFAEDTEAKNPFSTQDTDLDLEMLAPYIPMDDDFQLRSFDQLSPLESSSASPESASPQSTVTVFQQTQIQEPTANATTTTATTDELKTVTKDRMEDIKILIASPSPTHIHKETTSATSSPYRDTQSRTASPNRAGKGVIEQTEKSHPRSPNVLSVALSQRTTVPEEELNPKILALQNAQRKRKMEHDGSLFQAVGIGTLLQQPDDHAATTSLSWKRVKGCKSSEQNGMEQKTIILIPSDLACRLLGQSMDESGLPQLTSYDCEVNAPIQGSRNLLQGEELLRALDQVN
# Cytochrome P450 3A4 (Homo sapiens), sequence (P08684 whole entry, looked up): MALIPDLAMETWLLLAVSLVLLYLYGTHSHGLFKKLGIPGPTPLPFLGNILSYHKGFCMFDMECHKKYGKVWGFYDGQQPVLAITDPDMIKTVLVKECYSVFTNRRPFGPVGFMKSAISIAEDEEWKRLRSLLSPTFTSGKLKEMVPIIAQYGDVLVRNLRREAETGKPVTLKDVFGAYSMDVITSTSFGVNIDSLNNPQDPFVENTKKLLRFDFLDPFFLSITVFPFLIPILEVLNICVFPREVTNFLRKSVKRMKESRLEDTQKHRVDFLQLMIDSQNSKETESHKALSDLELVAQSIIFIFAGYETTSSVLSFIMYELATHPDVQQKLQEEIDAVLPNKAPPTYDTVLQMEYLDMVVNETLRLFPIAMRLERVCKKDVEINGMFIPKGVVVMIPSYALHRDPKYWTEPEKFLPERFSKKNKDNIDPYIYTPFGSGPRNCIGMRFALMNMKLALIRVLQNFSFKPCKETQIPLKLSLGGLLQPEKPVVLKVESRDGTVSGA
smiles,measurement,setting,value
CC(C)=CC1C(C(=O)OCN2C(=O)C3=C(CCCC3)C2=O)C1(C)C (centres undefined),outcome,CYP2C9 (gene 1559),inactive
same,outcome,CYP2E1 (gene 1571),inactive
same,outcome,CYP4A11 (gene 1579),inactive
same,outcome,[1],inactive
same,outcome,[2],inactive
same,outcome,[3],inactive
same,outcome,[4],inactive
same,outcome,[5],inactive
same,outcome,CYP3A5 (gene 1577),inactive
same,outcome,[6],inactive
same,outcome,[7],inactive
same,outcome,[8],inactive
same,outcome,[9],inactive
same,outcome,[10],inactive
same,outcome,[11],inactive
same,outcome,[12],inactive
same,outcome,[13],inactive
same,outcome,[14],inactive
same,outcome,[15],inactive
S=C1NCCN1,outcome,CYP2C9 (gene 1559),inactive
same,outcome,CYP2E1 (gene 1571),inactive
same,outcome,CYP4A11 (gene 1579),inactive
same,outcome,[1],inactive
same,outcome,[2],inactive
same,outcome,[16],inactive
same,outcome,[3],inactive
same,outcome,[4],inactive
same,outcome,[5],inactive
same,outcome,CYP3A5 (gene 1577),inactive
same,outcome,[6],inactive
same,outcome,[7],inactive
same,outcome,[8],inactive
same,outcome,[9],inactive
same,outcome,[10],inactive
same,outcome,[11],inactive
same,outcome,[12],inactive
same,outcome,[13],inactive
same,AC50,[14],0.277 µM (active)
same,outcome,[15],inactive
Cc1ccn2nc(S(=O)(=O)Nc3c(F)cccc3F)nc2n1,outcome,CYP2C9 (gene 1559),inactive
same,outcome,CYP2E1 (gene 1571),inactive
same,outcome,CYP4A11 (gene 1579),inactive
same,AC50,[1],40.5 µM (active)
same,outcome,[2],inactive
same,outcome,[16],inactive
same,outcome,[3],inactive
same,outcome,[4],inactive
same,outcome,[5],inactive
same,outcome,CYP3A5 (gene 1577),inactive
same,outcome,[6],inactive
same,outcome,[7],inactive
same,outcome,[8],inactive
same,outcome,[9],inactive
same,outcome,[10],inactive
same,outcome,[11],inactive
same,outcome,[12],inactive
same,outcome,[13],inactive
same,outcome,[14],inactive
same,outcome,[15],inactive
